In all, about 33,000 sequences were measured (“E-score (-0.5 to 0.5)”: median about -0.011, highest 2% from about 0.28 on). The sample as a whole holds a higher share of the highest values than the screen did.

The experiment has as its target T1, Gcr1 (UniProt P07261).
T1 sequence: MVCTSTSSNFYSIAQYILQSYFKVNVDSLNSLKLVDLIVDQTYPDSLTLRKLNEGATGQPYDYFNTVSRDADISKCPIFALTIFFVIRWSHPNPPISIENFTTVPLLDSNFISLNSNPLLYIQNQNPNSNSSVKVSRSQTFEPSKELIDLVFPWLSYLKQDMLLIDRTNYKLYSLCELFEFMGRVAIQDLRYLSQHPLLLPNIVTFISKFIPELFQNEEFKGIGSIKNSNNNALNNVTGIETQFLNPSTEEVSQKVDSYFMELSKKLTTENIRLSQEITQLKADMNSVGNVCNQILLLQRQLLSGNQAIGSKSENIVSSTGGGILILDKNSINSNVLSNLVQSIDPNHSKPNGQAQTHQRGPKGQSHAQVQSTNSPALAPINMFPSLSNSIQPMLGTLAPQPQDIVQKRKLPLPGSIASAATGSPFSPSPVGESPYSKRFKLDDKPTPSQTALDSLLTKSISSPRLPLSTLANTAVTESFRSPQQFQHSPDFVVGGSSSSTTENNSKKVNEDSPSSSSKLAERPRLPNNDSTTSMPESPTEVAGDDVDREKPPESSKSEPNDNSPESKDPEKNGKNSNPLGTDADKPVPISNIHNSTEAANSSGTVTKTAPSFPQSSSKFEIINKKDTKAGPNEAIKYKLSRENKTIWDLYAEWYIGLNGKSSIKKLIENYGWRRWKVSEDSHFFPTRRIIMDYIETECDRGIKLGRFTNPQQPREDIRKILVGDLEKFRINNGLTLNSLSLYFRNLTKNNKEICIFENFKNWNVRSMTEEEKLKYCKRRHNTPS
Briefly: PBM E-score (8-mer binding enrichment) (E-score (-0.5 to 0.5)); higher = stronger / more preferred TF binding. Particulars: protein concentration: 100 nM; construct: GST-full length. As to the method:
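Universal 'all 10-mer' protein binding microarrays (Agilent AMADID 015681) probed with GST-tagged S. cerevisiae TFs (full-length or DBD) made by in vitro transcription/translation (PURExpress), about 100-200 nM. Bound TF was detected with fluorescent anti-GST. Each ungapped 8-mer (which stands for itself and its reverse complement) is scored by the PBM enrichment score (E-score), a modified Wilcoxon-Mann-Whitney statistic from -0.5 to +0.5, computed with the Universal PBM Analysis Suite. Scale: above 0.35 generally sequence-specific binding.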
As to AGCTTCTC, the “PBM E-score” value was 0.25.

On to ATCCAAAC, for which the “PBM E-score” value worked out at -0.03.

Regarding GGGAACCC, the “PBM E-score” value is 0.336.

AGAGCTTA: the “PBM E-score” value amounted to -0.119.

GGATCCCA: the “PBM E-score” value is 0.391.

On to CGGGATTA, for which the “PBM E-score” value was -0.0698.

For AGATTCCC, the “PBM E-score” value was 0.265.

As to AAGAAAAT, the “PBM E-score” value was determined as 0.304.

For CACCTGCC, the “PBM E-score” value amounted to -0.127.

As for CCCCAGAA, the “PBM E-score” value was 0.288.

For CGTGGGCC, the “PBM E-score” value was found to be -0.23.

As to CCCCGCCC, the “PBM E-score” value was determined as 0.338.

For CACTTCCC, the “PBM E-score” value was 0.0585.

With ACGGCTCG, the “PBM E-score” value is -0.105.

Take CGTCCAAG: the “PBM E-score” value was -0.0458.

Consider AATAAGAA, for which the “PBM E-score” value turned out to be 0.328.

Take CAGCTGTC: the “PBM E-score” value came to -0.0336.

Turning to ACGTATAA, the “PBM E-score” value is 0.132.

As for AGTGGATA, the “PBM E-score” value is 0.0533.

As for AGCATCCC, the “PBM E-score” value was found to be 0.33.

In the case of TCCAGAAA, the “PBM E-score” value amounted to 0.304.

Turning to ATACTGCA, the “PBM E-score” value was 0.0345.

For CGGTTGGA, the “PBM E-score” value worked out at 0.0351.

Take GGATACCA: the “PBM E-score” value was determined as 0.33.

For the sequence GAATTCCC, the “PBM E-score” value worked out at 0.116.

Consider ATGATTTC, for which the “PBM E-score” value was -0.142.

As to CGGCAACC, the “PBM E-score” value is 0.29.

For the sequence ATTTAGGA, the “PBM E-score” value came out at 0.286.

Regarding CCCGGGTA, the “PBM E-score” value was -0.031.

As for GGTAGCAC, the “PBM E-score” value worked out at 0.0683.

As for AGGGAAGG, the “PBM E-score” value stood at -0.218.

ATAATTAT: the “PBM E-score” value turned out to be 0.297.

Turning to CGAAAGGC, the “PBM E-score” value is 0.0349.

For CTCCCCGC, the “PBM E-score” value was 0.196.

For the sequence ACGTGTAT, the “PBM E-score” value is 0.0211.

For CACGGAAC, the “PBM E-score” value was determined as 0.0756.

In the case of CGAGTCCC, the “PBM E-score” value stood at 0.168.

For the sequence ACATTGCT, the “PBM E-score” value is 0.0699.

On to GCCACTGA, for which the “PBM E-score” value is 0.237.

As for ATGTGCCG, the “PBM E-score” value is -0.205.

CGGGTTCC: the “PBM E-score” value was 0.411.

Consider CCCCACAG, for which the “PBM E-score” value stood at -0.0776.

Turning to CGCAATTC, the “PBM E-score” value is 0.0283.

For CTGTCTTC, the “PBM E-score” value is 0.00215.

As for CCGGTTCG, the “PBM E-score” value is -0.0186.

On to AATGCCCG, for which the “PBM E-score” value is -0.207.

In the case of AGGCTCAA, the “PBM E-score” value is -0.283.

Consider GGCTGCCA, for which the “PBM E-score” value amounted to 0.418.

As to AGAATGTG, the “PBM E-score” value was -0.221.

Turning to CCTCCTGC, the “PBM E-score” value is -0.0964.

As for CCGACATA, the “PBM E-score” value is 0.0516.

Take AGCATCTA: the “PBM E-score” value was 0.319.

Take CGACGCAC: the “PBM E-score” value is -0.0398.

For CCTCGGTC, the “PBM E-score” value is -0.223.

Take ACACTGGT: the “PBM E-score” value is 0.035.

For CCAAAATC, the “PBM E-score” value was found to be 0.136.

Consider ATAGGATC, for which the “PBM E-score” value is 0.158.

Consider AAGATGCG, for which the “PBM E-score” value is 0.198.

For ATTCCAAG, the “PBM E-score” value is 0.196.

Take ACGCTTGA: the “PBM E-score” value was 0.0746.

Turning to AAGGAACT, the “PBM E-score” value stood at 0.0335.

Regarding CACGCTGA, the “PBM E-score” value is -0.0481.

As for AAATAGGA, the “PBM E-score” value was 0.335.

On to CGAGTAGC, for which the “PBM E-score” value is -0.018.

Turning to CGGGAAAC, the “PBM E-score” value was 0.191.

Regarding CTTATAAG, the “PBM E-score” value amounted to -0.0238.

As to AATCTGGC, the “PBM E-score” value was 0.0826.

For AGCGTCAC, the “PBM E-score” value worked out at -0.078.

GCGCGCCA: the “PBM E-score” value turned out to be 0.0132.

As for AAACAAGG, the “PBM E-score” value is 0.16.

GAGGATGA: the “PBM E-score” value was -0.0555.

With CAATCTCC, the “PBM E-score” value was 0.0196.

GGGCGAGA: the “PBM E-score” value was -0.0433.

Regarding AGGTTGCG, the “PBM E-score” value is 0.136.

Take ACCACTAT: the “PBM E-score” value worked out at 0.356.

As to AGAAGAAC, the “PBM E-score” value came to 0.13.

With AGGGAGCG, the “PBM E-score” value turned out to be 0.0432.

AGGCCTAG: the “PBM E-score” value was -0.214.

As for AATGGATG, the “PBM E-score” value turned out to be 0.134.

Consider ACAAGCAT, for which the “PBM E-score” value is 0.15.

For the sequence CAGACGCG, the “PBM E-score” value stood at 0.136.

As to AGACGCTA, the “PBM E-score” value was 0.293.

Turning to CGGACGCA, the “PBM E-score” value was 0.0459.

Take AGGCCGCA: the “PBM E-score” value came out at -0.0993.

Take ATGGACGC: the “PBM E-score” value is 0.262.

Regarding ATCTAGAT, the “PBM E-score” value came out at 0.0364.

Consider AAAATCCA, for which the “PBM E-score” value was -0.012.

On to AACCTAAG, for which the “PBM E-score” value turned out to be -0.0759.

The record behind these values is the supplement of paper PMC3334620.
